{"source": "PubChem BioAssay AID1458", "about": "(National Center for Advancing Translational Sciences (NCATS), 2008)", "note": "In all, about 210,000 compounds went through this assay and about 5,900 (2.8%) were called active. Inconclusive results (about 5%) are left out. This is one part of a sample in which actives are shown more often than they occur. Values without a mark were called inactive. Calls come from the whole dose curve; as a rule, active = well fitted activation curve with a large enough effect; inconclusive = small, poorly fitted or top-dose-only effect; inactive = no such curve, though single readings can be large or run the other way. Potency is the fitted concentration of half-maximal effect."}
{"experiment": "qHTS Assay for Enhancers of SMN2 Splice Variant Expression; note: nearly all actives have a fitted effect of over 55% in size; for activity change, positive = activation: % of control where 0% means no effect", "conditions": "HEK293 SMN2-luciferase splicing reporter, luminescence, 30-36 h; series mostly up to 46.1 µM; activity change, positive = activation: at the top concentration", "outline": "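qHTS luciferase splicing reporter: luminescence rises when SMN2 exon 7 is included in transfected HEK293 cells. Compound exposure lasted 30-36 h at 37C, with 4.5 mM final sodium butyrate as control, followed by a ONE-Glo read.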"}
{"smiles": "CNC(=S)N/N=C/c1ccc(OCc2ccccc2)c(Br)c1", "activity change, positive = activation": "3.28%"}
{"smiles": "O=C(CCCCn1c(=O)c2ccccc2n(CC(=O)Nc2cccc(C(F)(F)F)c2)c1=O)NCc1ccc2c(c1)OCO2", "activity change, positive = activation": "1.27%"}
{"smiles": "COc1ccc(NC(=O)c2sc(N)nc2-c2ccccc2)cc1", "activity change, positive = activation": "11.7%"}
{"smiles": "N#Cc1cccc(NC(=O)COC(=O)c2ccccc2C(=O)c2ccc(Cl)c([N+](=O)[O-])c2)c1", "activity change, positive = activation": "-115%"}
{"smiles": "CCn1c(SCC(=O)Nc2nccs2)nnc1-c1ccncc1", "activity change, positive = activation": "-5.81%"}
{"smiles": "CC(C)c1ccc(C(=O)NCCCc2ccccc2)cc1", "Potency": "14.1 µM (active)"}
{"smiles": "N#Cc1ccc(-c2cccs2)nc1SCc1ccc(Br)cc1", "activity change, positive = activation": "0.274%"}
{"smiles": "Cc1ccc(-n2nc(C)c(/C=N/NC(=O)c3cccs3)c2Cl)cc1", "activity change, positive = activation": "20.2%"}
{"smiles": "O=C(O)c1ccc(NC(=O)c2cccs2)cc1", "activity change, positive = activation": "-2.57%"}
{"smiles": "CC(=O)c1c(C)n(S(=O)(=O)c2ccc(Cl)cc2)c2ccc(NS(=O)(=O)c3ccc(Cl)cc3)cc12", "activity change, positive = activation": "-11.3%"}
{"smiles": "Fc1cccc(-n2ncc3c2ncn2nc(-c4ccccc4Cl)nc32)c1", "activity change, positive = activation": "11.6%"}
{"smiles": "CCOc1ccccc1NC(=O)c1ccc2c(c1)CCN2S(=O)(=O)c1ccc(C)cc1", "activity change, positive = activation": "3.85%"}
{"smiles": "CCOc1ccc(OCC)c(NC(=O)c2c(C)nn(-c3ccccc3)c2-n2cccc2)c1", "activity change, positive = activation": "-0.729%"}
{"smiles": "O=C(Cc1ccccc1)NC(=S)Nc1ccc(N2CCCCC2)cc1", "activity change, positive = activation": "1.23%"}
{"smiles": "COc1ccc(NC(=O)CSc2nc(C)cs2)cc1", "activity change, positive = activation": "9.16%"}
{"smiles": "Cc1cc2c(=O)n(C)c(SCC(=O)c3cc4ccccc4o3)nc2s1", "activity change, positive = activation": "-1.87%"}
{"smiles": "CCn1c(=O)cc(OCC(=O)Nc2cc(Cl)c(OC)cc2OC)c2ccccc21", "activity change, positive = activation": "7.37%"}
{"smiles": "Fc1cc(F)c2nc(Nc3nc4c(F)cccc4s3)sc2c1", "activity change, positive = activation": "-20.1%"}
{"smiles": "CC(=O)c1sc(N/N=C\\c2ccc(C)cc2)nc1C", "Potency": "10 µM (active)"}
{"smiles": "COc1ccc(Nc2ncc(F)c(N3CCOCC3)n2)cc1", "Potency": "10 µM (active)"}
{"smiles": "CC(C)(C)NC(=O)NC(=O)COC(=O)Cc1ccc(Cl)cc1Cl", "activity change, positive = activation": "9.02%"}
{"smiles": "CN(CC(=O)Nc1cccc(C(F)(F)F)c1)S(=O)(=O)c1cccs1", "activity change, positive = activation": "0.287%"}
{"smiles": "O=C(CCSc1ccccc1)N1CCN(c2ccccc2F)CC1", "Potency": "11.2 µM (active)"}
{"smiles": "Fc1ccc2nc(Nc3nc4c(s3)CCCC4)sc2c1", "Potency": "14.1 µM (active)"}
{"smiles": "COC(=O)N1C(/C=C/C=C/c2ccc(OC)cc2)=Cc2ccccc2C1CC(C)=O", "note": "(stereo unspecified)", "activity change, positive = activation": "-7.94% [at 9.22 µM]"}
{"smiles": "Cc1cccc(CSc2nc3ccncc3n2CC(=O)N(C)C2CCCCC2)c1", "activity change, positive = activation": "3.04%"}
{"smiles": "CCN1CCN(c2ccc(NC(=O)c3cnccn3)cc2)CC1", "Potency": "11.2 µM (active)"}
{"smiles": "CCOc1ccc(NC(=O)CSc2c3c(nc4ccccc24)CCCC3)cc1", "activity change, positive = activation": "-16.5%"}
{"smiles": "Cc1nn(C)cc1C(=O)NNC(=S)Nc1ccc(Cl)cc1", "activity change, positive = activation": "8.55%"}
{"smiles": "c1ccc(-c2noc(-c3cccs3)n2)nc1", "Potency": "2.82 µM (active)"}
{"smiles": "COc1ccc(CNc2nc(-c3ccc(Cl)cc3)nn2C(=O)c2ccccc2)cc1", "activity change, positive = activation": "5.14%"}
{"smiles": "COc1ccc(C(=O)Nc2sc(C)c(C)c2CN2CCOCC2)cc1", "Potency": "12.6 µM (active)"}
{"smiles": "CCc1ccccc1NC(=O)c1ccc2c(c1)CCN2S(C)(=O)=O", "activity change, positive = activation": "6.29%"}
{"smiles": "Cc1cc(NC(=O)c2ccc(-c3ccc(Cl)cc3)o2)cc(-c2nc3ncccc3o2)c1O", "activity change, positive = activation": "-0.868%"}
{"smiles": "COC(=O)c1nc2ccccc2s1", "activity change, positive = activation": "-17.7%"}
{"smiles": "CCN(CC)C(=O)CSc1ncnc2c1cnn2-c1ccccc1", "activity change, positive = activation": "27.2%"}
{"smiles": "c1cnn(-c2cc(N3CCOCC3)ncn2)c1", "activity change, positive = activation": "-14%"}
{"smiles": "CCOc1ccc(CCNC(=O)c2cc3c(=O)n(C)c4ccccc4c3n2C)cc1", "activity change, positive = activation": "14.5%"}
{"smiles": "CCc1cc2c(cc(C(=O)OC)n2Cc2nc(-c3ccc(C)cc3)oc2C)s1", "activity change, positive = activation": "-9.75%"}
{"smiles": "COC(=O)c1cn(CC(=O)NCc2cccs2)c2ccccc12", "Potency": "22.4 µM (active)"}
{"smiles": "COc1ccc(Br)cc1C(=O)NC(=S)Nc1cc(-c2nc3ccccc3[nH]2)ccc1C", "activity change, positive = activation": "-3.02% [at 1.84 µM]"}
{"smiles": "C=CC(C1=CC(=O)C=CC1=O)c1ccc(O)cc1", "note": "(stereo unspecified)", "activity change, positive = activation": "3.3%"}
{"smiles": "CC(C)[C@@H]1NC(=O)[C@H](Cc2ccccc2)NC(=O)[C@@H](CC(=O)O)NC(=O)CNC(=O)[C@H](CCCNC(=N)N)NC1=O", "activity change, positive = activation": "-22.6%"}
{"smiles": "CCOc1ccc(CNCCSc2nnnn2C)cc1", "activity change, positive = activation": "-10.5%"}
{"smiles": "O=C(NCCc1c[nH]c2ccccc12)c1cc2ccccc2oc1=O", "Potency": "17.8 µM (active)"}
{"smiles": "C[N+](C)(C)CCNC(=O)c1c(O)c2c([nH]c1=O)CCCC2", "activity change, positive = activation": "1.37%"}
{"smiles": "CCOc1ccccc1NC(=O)Cn1c(=O)n(-c2cccc(C)c2)c(=O)c2c1c1cc(OC)ccc1n2C", "activity change, positive = activation": "-0.773%"}
{"smiles": "Cn1c(=O)c2c(nc(SCC(=O)Nc3ccc(F)cc3)n2Cc2ccc(Cl)cc2)n(C)c1=O", "activity change, positive = activation": "-9.05%"}
{"smiles": "COc1ccc(CN2C(=O)C(NC(=O)c3cccc(C)c3)(C(F)(F)F)N=C2c2ccccc2)cc1", "note": "(stereo unspecified)", "activity change, positive = activation": "-6.05%"}
{"smiles": "O=C(COc1ccccc1)N1CCc2ccccc2C1", "activity change, positive = activation": "3.79%"}
{"smiles": "CS(=O)(=O)N(C(=O)NC(=O)NC1CCS(=O)(=O)C1)C1CCCCC1", "note": "(stereo unspecified)", "activity change, positive = activation": "-4.22%"}
